Source: PubChem (National Center for Advancing Translational Sciences (NCATS))
FLuc counter = firefly luciferase modulation, counter-screen for miR-21 project. purified FLuc, Km substrates, luminescence inhibition. AID 588342. P08659. Potency, µM (highest dose often 57.5 µM), for the others: top-dose activity change, negative = inhibition, hits mostly inhibitors. 360,000 compounds, 6.9% hits;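 also: plate controls were vehicle for no effect and reference inhibitor for full effect; nearly all actives have a fitted effect of over 55% in size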
Target sequence (P08659 whole entry, looked up): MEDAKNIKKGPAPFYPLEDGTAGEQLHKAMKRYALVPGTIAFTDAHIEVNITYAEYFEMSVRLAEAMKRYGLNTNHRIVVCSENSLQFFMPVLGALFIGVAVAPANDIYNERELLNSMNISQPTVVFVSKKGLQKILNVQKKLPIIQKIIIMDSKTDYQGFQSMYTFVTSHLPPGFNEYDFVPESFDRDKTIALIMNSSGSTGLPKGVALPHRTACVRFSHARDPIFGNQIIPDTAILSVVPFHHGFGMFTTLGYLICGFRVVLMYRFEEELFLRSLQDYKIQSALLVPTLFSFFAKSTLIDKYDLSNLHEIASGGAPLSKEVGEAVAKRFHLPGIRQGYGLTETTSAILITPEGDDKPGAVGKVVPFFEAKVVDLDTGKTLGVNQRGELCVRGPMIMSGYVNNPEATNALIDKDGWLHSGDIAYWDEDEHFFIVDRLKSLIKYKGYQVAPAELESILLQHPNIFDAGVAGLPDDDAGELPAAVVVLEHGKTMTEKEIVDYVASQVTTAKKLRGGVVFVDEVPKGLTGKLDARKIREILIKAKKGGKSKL
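Biochemical qHTS of compounds, final roughly 60 µM downward over six points, against 10 nM purified firefly luciferase using Km concentrations of substrates (10 uM D-luciferin, 10 uM ATP) in Tris acetate pH 7.5 buffer; luminescence output.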
ELG1 DNA repair = inhibitors of ELG1-dependent DNA repair in HEK293T cells | HEK293T ELG1-luciferase reporter, luminescence, 16 h; DNA damage induced by 5-fluorouridine | Potency, µM (series often up to 46.1 µM), for the others: top-dose activity change, negative = inhibition, usual class: inhibitors | 330,000 compounds, 2.3% hits; also: % is scaled to controls: 0 for no effect and ±100 for the full control effect; nearly all actives have a fitted effect of over 55% in size
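Luminescence from the luciferase reporter, measured 30 min after ONE-Glo reagent at room temperature, was the read-out. Beforehand, 2,000 cells per well were exposed for 16 hr at 37 °C to 5-fluorouridine together with compound or vehicle.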
NPC1 prom act = NPC1 promoter activation; Huh7 NPC1 promoter luciferase reporter, 24 h; Potency, µM (series often up to 9.22 µM), inactives show at the top dose activation, most hits filed as activators; 320,000 compounds, 2.4% hits; also: % of control where 0% means no effect; nearly all actives have a fitted effect of over 60% in size
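Cells: Huh7 expressing luciferase under the NPC1 promoter, 1500/well. Seeded 2 h, compound added, incubated 24 h at 37 °C. Luciferase reagent, 10 min ambient, then luminescence.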
SMN2 splice up = SMN2 splice variant enhancement | HEK293 SMN2-luciferase splicing reporter, luminescence, 30-36 h | Potency, µM (doses to about 46.1 µM), for inactives: at the top dose activity change, positive = activation, hits mostly activators | 210,000 compounds, 2.8% hits; also: % of control where 0% means no effect; nearly all actives have a fitted effect of over 55% in size
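HEK293 cells carry an SMN2 minigene-luciferase reporter in which exon 7 inclusion puts luciferase in frame. Cells were seeded at 2000 cells/well, attached for 10-12 hours, then exposed to compounds for 30-36 hours at 37C before ONE-Glo luminescence.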
Rab9 promoter act = activates the Rab9 promoter. 320,000 compounds, 2.8% hits. Huh7 Rab9 promoter-luciferase reporter, luminescence, 24 h. Potency, µM (highest dose often 9.22 µM), inactives show at the highest dose activation, negative = inhibition, most hits filed as activators; also: % of control where 0% means no effect; nearly all actives have a fitted effect of over 60% in size
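Luminescence read-out: Huh7 cells stably expressing Rab9-luciferase, treated 24 h with compound at 37 °C, then lysed with luciferase reagent for 10 min at ambient before reading.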
ELG1 genotox = inducers of genotoxicity in HEK293T ELG1-luciferase cells. 330,000 compounds, 1.3% hits. HEK293T ELG1-luciferase reporter, luminescence, 16 h. AID 504466. Potency, µM (highest dose often 46 µM), inactives show at the highest dose activity change, positive = activation, usual class: activators; also: % of control where 0% means no effect; nearly all actives have a fitted effect of over 60% in size
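Quantitative HTS format in 1536-well plates. HEK293T ELG1-luciferase reporter cells receive test compound and are incubated 16 hr at 37 °C, 5% CO2; ONE-Glo added, 30 min room temperature, then luminescence read.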
Numbers without * were called inactive; ? = inconclusive; nt = not tested or not shown; [ ] = dose if it differs, or a comment. An excerpt weighted towards active compounds, which were near 9.2% of everything screened. Calls follow the shape of the dose curve; as a rule, active = well fitted curve in the direction sought with a large enough effect; inconclusive = small, poorly fitted or top-dose-only effect, or another doubt; inactive = no such curve, though single readings can be large; an effect the other way counts as inactive or inconclusive. Potency is read from the fitted curve at half-maximal effect.

SMILES | FLuc counter | ELG1 DNA repair | NPC1 prom act | SMN2 splice up | Rab9 promoter act | ELG1 genotox
COCCn1c(C)cc(C(=O)COC(=O)c2cccc(O)c2)c1C | 0.11µM* | ? | ? | nt | ? | ?
CC1=NN(C(N)=S)C(=O)C1N=Nc1ccc(C)c(Br)c1 (configuration not stated) | 1.7µM* | ? | 1.8µM* | nt | 1.3µM* | 5.2µM*
COc1ccc(/C=N/NC(=O)CNC(=O)c2ccc3c(c2)OCCO3)c(C(=O)O)c1OC | 24µM* | 16% | 1% | nt | 0% | 0%[9.26 µM]
Cc1ccc(C(=O)/C=C/c2cc(C#N)n(C)c2C)cc1 | 8.5µM* | ? | 13% | nt | 14% | 9%
NNc1nc2c(-c3ccc(Cl)cc3)nnn2c2ccccc12 | ? | ? | 4µM* | 13µM* | 2.5µM* | 13%
COC(=O)c1c(NC(=O)c2ccc(S(=O)(=O)N3CCC(C)CC3)cc2)sc2c1CCN(C)C2 | 3% | nt | nt | nt | nt | nt
CC(C)(Oc1ccc(Cl)cc1)C(=O)Nc1c2c(nn1C(C)(C)C)CS(=O)(=O)C2 | 0% | 26% | -1% | nt | 1% | 2%
O=C(Oc1ccc(Br)cc1)c1cncc(Br)c1 | 4.8µM* | 5% | 0% | -20% | -2% | 2%
Cc1ccc(N2C(=O)CS(=O)(=O)C23C(=O)N(C)c2ccccc23)cc1F (configuration not stated) | 1% | nt | nt | nt | nt | nt
O=C(NC1CCCCC1)C(c1ccc(F)cc1)N(Cc1ccc2c(c1)OCO2)C(=O)c1cnsn1 (configuration not stated) | 5% | -12% | -10% | -32% | -2% | -8%
COc1ccc2occ(C(=O)c3cccs3)c2c1 | 6µM* | ? | ? | -12% | ? | 6.5µM*
Cc1ccc(CNc2ncnc3c2cnn3-c2ccccc2)cc1 | -12% | 24% | 5% | -18% | 16% | 7%
O=C(COC(=O)c1ccccc1)NCCC1=CCCCC1 | 15µM* | -20% | -1% | -5% | 1% | 0%
CCN(CC)S(=O)(=O)c1cc(C(=O)Nc2ccccc2C(=O)O)ccc1OC | 6µM* | ? | 16% | 10% | 0% | 5%
O=C(CN1C(=O)c2cccc([N+](=O)[O-])c2C1=O)OCC(=O)N1CCCCC1 | 8.5µM* | ? | 8% | nt | 21% | -3%
CCCOc1nc2c(c(=O)n(C)c(=O)n2C)n1Cc1cccc2ccccc12 | -4% | 16µM* | -4% | -54% | -1% | -28%
CCNC(=O)NC(=O)CSc1ccc(S(=O)(=O)N(C)C2CCCCC2)cn1 | 5% | -1% | 1% | nt | -4% | -2%
CCOC(=O)c1sc(Nc2ccc(C)cc2C)nc1C | ? | 1% | -3% | -19% | -3% | 21%
CNC(=O)COC(=O)c1cc(-c2ccco2)nc2ccccc12 | ? | 5% | -6% | nt | -1% | -3%
CCOc1ccc(C(=O)NCCC(=O)N2CCC3(CC2)NCCc2[nH]cnc23)cc1OCC | 1% | ? | 0% | nt | 0% | -4%
O=C(N/N=C1\C/C(=N\NC(=O)c2ccncc2)c2ccccc21)c1ccncc1 | 4.8µM* | 0% | 3% | nt | -25% | -3%
CC(C)C(=O)Nc1cccc(-c2cn3ccccc3n2)c1 | 11µM* | ? | 12% | -5%[1.84 µM] | 17% | 8%
Cc1c(Cl)cccc1NC(=O)CNS(=O)(=O)c1cccs1 | 2% | nt | nt | nt | nt | nt
COc1ccc2[nH]c(C(=O)N/N=C/c3ccc(OC)c(O)c3)cc2c1 | 5.4µM* | ? | -15% | nt | -11% | 11%
CCc1ccc(/C=C(\C)C(=O)c2c(C)cc(C)[nH]c2=O)cc1 | -4% | ? | 2% | -85% | 13% | -11%
SMILES | FLuc counter | ELG1 DNA repair | NPC1 prom act | SMN2 splice up | Rab9 promoter act | ELG1 genotox
Cc1nc(NC(=O)CN2CCOCC2)sc1-c1ccccc1 | ? | ? | ? | 8% | ? | 12%
COc1ccc(S(=O)(=O)c2cn(CC(=O)Nc3ccccc3)c3ccc(Cl)cc3c2=O)cc1 | 1% | nt | nt | 4% | nt | nt
O=[N+]([O-])c1ccc(O)c(/C=N/Nc2ccccc2Cl)c1 | 4.8µM* | ? | 1.4µM* | 13µM* | ? | ?
COC(=O)c1sccc1NC(=O)Nc1cccc(C)c1C | -18% | 13% | 1% | nt | 3% | 2%
Cc1ccc(CSCc2nnc(SCC(=O)N3CCN(c4ccccc4)CC3)n2C)cc1 | -2% | 23µM* | 2% | -46% | 2% | -20%
COc1cc2cc(C(=O)N/N=C/c3ccc(F)cc3)[nH]c2cc1OC | ? | ? | 1% | nt | 4% | 0%
COC(=O)c1ccc(C(=O)OC)c(N)c1 | ? | 19% | -1% | 18% | 20% | 7%
COCCNS(=O)(=O)c1cc(F)ccc1OC | 0% | 2% | 1% | 3.2µM* | -4% | -3%
COc1ccc(CCN(C)CCC(=O)Nc2cc(C)ccc2C)cc1OC | 13µM* | ? | 1% | -7% | -2% | -1%
Cc1cc(C)cc(NC(=O)CCc2c(C)nc3nc(CNC(=O)c4cccc(F)c4)nn3c2C)c1 | 2% | nt | nt | -17% | nt | nt
CCOc1ccc(-n2c(=S)sc3c(=O)[nH]c(SCC(=O)C(C)(C)C)nc32)cc1 | ? | 15µM* | -6% | -59% | -4% | 0%
Cc1nc(NC(=O)CC(C)C)sc1-c1csc(Nc2ccc(Cl)cc2Cl)n1 | ? | 15µM* | -3% | -14% | -1% | -6%
Cc1ccc(C(=O)OCC(=O)c2cc(C)n(CC3CCCO3)c2C)cc1 (configuration not stated) | 4.3µM* | ? | 2.2µM* | -2% | 2.2µM* | ?
Cc1cccc(NC(=O)Cn2nnc(C(=O)NCc3cccs3)c2N)c1 | -8% | nt | nt | 8% | nt | nt
N#Cc1cnc2sc3ccccc3n2c1=N | 24µM* | ? | 24% | 17% | ? | 14µM*
